Sampled rows, rich in hits. Any-hit rate of the full collection: about 7.3%.
HCMV inh: qHTS Assay for inhibitors of the human cytomegalovirus (HCMV); HFF cells, HCMV-luciferase reporter, 72 h; stronger effect = lower value; activity change, negative = inhibition, % at 57.5 µM; 410,000 compounds, 4.5% hits; in the data active = activity change below about -60%; inconclusive = no clear call, values can overlap the other calls; inactive = above about -39%
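Two compound doses tested in HFFs infected with HCMV-luciferase, MOI 1 PFU/cell, 72 h at 37C. Lysate luminescence read with OneGlo; data normalized against buffer-only and 10uM Salinomycin inhibitor controls.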
FMDV inh: High Throughput Screening for Foot and Mouth Disease Virus Antivirals | FMDV antiviral cell-based qHTS | Potency, µM (titrated, usually from 57.9 µM), without a hit: top-dose activity change, negative = inhibition, actives largely listed as inhibitors | 410,000 compounds, 1.2% hits | AID 1159524, 2015; calls by dose curve; tested in HEK293T cells; also: read-out not given here; potency is read from the fitted curve at half-maximal effect; nearly all actives have a fitted effect of over 45% in size
AmpC no deterg: qHTS Inhibitors of AmpC Beta-Lactamase (assay without detergent). P00811. AmpC nitrocefin hydrolysis, absorbance 480 nm, 0.0001% Triton. Potency, µM (highest dose often 57.1 µM), for inactives: at the highest dose activity change, negative = inhibition, most hits filed as inhibitors. 330,000 compounds, 0.52% hits;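 also: potency is read from the fitted curve at half-maximal effect; plate controls were no compound for no effect and no enzyme for full effect; nearly all actives have a fitted effect of over 20% in size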
Target sequence (P00811 whole entry, looked up): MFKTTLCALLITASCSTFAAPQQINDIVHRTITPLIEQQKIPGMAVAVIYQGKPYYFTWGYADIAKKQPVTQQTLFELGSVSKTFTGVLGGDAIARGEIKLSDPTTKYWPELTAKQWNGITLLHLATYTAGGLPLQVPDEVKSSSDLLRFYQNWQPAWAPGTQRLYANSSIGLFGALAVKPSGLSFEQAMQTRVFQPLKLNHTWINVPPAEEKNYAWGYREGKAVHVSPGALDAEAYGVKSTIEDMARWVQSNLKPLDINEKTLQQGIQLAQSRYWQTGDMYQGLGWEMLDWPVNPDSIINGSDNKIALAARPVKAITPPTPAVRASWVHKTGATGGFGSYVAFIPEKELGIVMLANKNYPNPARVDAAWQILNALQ
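20 mM phosphate pH 7.0 + 0.01% (detergent screen) or 0.0001% Triton X-100; 5.3 nM AmpC reagent; cpd preinc 15 min RT; nitrocefin (800 uM stock) to start; A480 q20 s × 4 min; Activity was normalised to no-enzyme and no-compound control wells.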
HCV inh: qHTS Assay for Inhibitors of Hepatitis C Virus (HCV). Huh7.5.1 HCVcc-Cre infection, luciferase reporter, 44 h. Potency, µM (series often up to 41.8 µM), without a hit: at the highest dose activity change, negative = inhibition, actives largely listed as inhibitors. 340,000 compounds, 3.4% hits. AID 651820, 2012; also: potency is read from the fitted curve at half-maximal effect
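After 44 h co-culture of compound, cells and HCVcc-Cre (~0.5 moi), substrate is added for 15 min at room temperature and luciferase measured over 15 sec. Cells were seeded at 1,000/well and pre-cultured 4 h.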
AmpC detergent: qHTS Inhibitors of AmpC Beta-Lactamase (assay with detergent); 370,000 compounds, 0.041% hits; AID 485294, 2010; AmpC hydrolysis of nitrocefin, absorbance 480 nm, 0.01% Triton; P00811; Potency, µM (series often up to 114 µM), for the others: top-dose activity change, negative = inhibition, hits mostly inhibitors;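 also: potency is read from the fitted curve at half-maximal effect; 0% = no-compound wells and -100% = no-enzyme wells; nearly all actives have a fitted effect of over 25% in size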
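20 mM phosphate pH 7.0 + 0.01% (detergent screen) or 0.0001% Triton X-100; 5.3 nM AmpC reagent; cpd preinc 15 min RT; nitrocefin (800 uM stock) to start; A480 q20 s × 4 min; Activity was normalised to no-enzyme and no-compound control wells.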
An asterisk follows results filed as active; [ ] = remark or other dose. Unless noted, calls follow the shape of the dose curve; as a rule, active = well fitted curve in the direction sought with a large enough effect; inconclusive = small, poorly fitted or top-dose-only effect, or another doubt; inactive = no such curve, though single readings can be large; an effect the other way counts as inactive or inconclusive. Unless noted, % is scaled to controls: 0 for no effect and ±100 for the full control effect.

Results for CC1=Nc2cc(C(=O)NCCc3ccccc3)ccc2Sc2c(C)ccc(C)c21 ?
HCMV inh: -103.1*; FMDV inh: -20.7%; AmpC detergent: 6.3%

How did CCc1c(CN2CCN(c3cccc(C)c3C)CC2)csc1C do in these assays?
HCMV inh: inconclusive; FMDV inh: -16.5%; AmpC detergent: 0.5%

How did CC(C)(C)n1ncc2c(=O)n(Cc3ccc(Cl)c(Cl)c3)cnc21 do in these assays?
HCMV inh: 15.6; FMDV inh: -4.7%; AmpC no deterg: -6.4%; HCV inh: 13.1%; AmpC detergent: -7.0%

What do the screens show for `Cc1ccc(C)c(N(CC(=O)NC2CCCC2)C(=O)c2cc3cc4cc(C)ccc4nc3s2)c1`?
HCMV inh: -16.4; AmpC no deterg: -15.1%; HCV inh: 22.4µM*; AmpC detergent: -7.8%

How did Cc1cc(=O)oc2cc(NC(=O)c3cccc(Br)c3)ccc12 do in these assays?
HCMV inh: -74.0*; FMDV inh: 32.4%; AmpC no deterg: -16.1%; HCV inh: 0.2%; AmpC detergent: -8.3%

How did CC(=O)c1ccc(-c2nc3c4ccccc4ccn3c2C(C)=O)o1 do in these assays?
HCMV inh: -64.7*; FMDV inh: 6.7%; AmpC no deterg: -9.3%; HCV inh: -4.6%; AmpC detergent: 0.0%

Results for COc1ccc(CCN2C(=S)NC3CC2(C)Oc2ccc([N+](=O)[O-])cc23)cc1OC (stereo not drawn) ?
HCMV inh: -7.1; FMDV inh: 25.1µM*; AmpC no deterg: 9.5%; HCV inh: 4.47µM*; AmpC detergent: inconclusive

Results for CCN1C(=O)c2ccccc2S(=O)c2ccc(C(=O)N3CCN(c4ccccc4OC)CC3)cc21 (stereo not drawn) ?
HCMV inh: 19.2; FMDV inh: -13.9%; AmpC detergent: inconclusive

How did CNC(CC(=O)c1ccc([N+](=O)[O-])cc1)C(Cl)(Cl)Cl (stereo not drawn) do in these assays?
FMDV inh: 31.6µM*; AmpC no deterg: -18.5%; HCV inh: 9.4%; AmpC detergent: -11.6%

How did CSc1nc(-c2ccccc2)nc2ccccc12 do in these assays?
HCMV inh: 32.6

Results for COc1ccccc1-c1nc(C(=O)NCC2CCCO2)cc2c1[nH]c1ccccc12 (stereo not drawn) ?
FMDV inh: -23.9%; AmpC no deterg: 44.7%; HCV inh: inconclusive; AmpC detergent: -16.4%

What do the screens show for `CCN1CCN(C(=O)c2cnn(-c3ccc(F)cc3)c2-n2cccc2)CC1`?
HCMV inh: 13.0; FMDV inh: -17.8%; AmpC detergent: 19.5%

What do the screens show for `Cc1cccc(OCc2nc(C#N)c(NCc3ccc4c(c3)OCO4)o2)c1`?
HCMV inh: 0.8; FMDV inh: -9.9%; AmpC no deterg: -20.1%; HCV inh: inconclusive; AmpC detergent: -2.1%

How did O=C(Nc1ncc(Cc2ccccc2Cl)s1)c1ccc(-c2cccc([N+](=O)[O-])c2)o1 do in these assays?
HCMV inh: -62.6*; FMDV inh: inconclusive; AmpC no deterg: -30.1%; HCV inh: 22.4µM*; AmpC detergent: -1.3%

How did O=C(N[C@H]1CC[C@@]23CCCN2C(=O)CCC[C@H]3[C@H]1Cc1ccccc1)c1cccc(C(F)(F)F)c1 do in these assays?
HCMV inh: -1.3

How did O=C(NCc1ccccc1)C1Cc2c(-c3ccc(Cl)cc3)ccnc2O1 (stereo not drawn) do in these assays?
HCMV inh: inconclusive; FMDV inh: -25.6%

How did CN(/N=C/c1ccc(O)cc1O)c1ncc(C(F)(F)F)cc1Cl do in these assays?
HCMV inh: -74.4*; FMDV inh: -23.1%; AmpC no deterg: -29.1%; HCV inh: -27.8%; AmpC detergent: 10.9%

What do the screens show for `COc1cc(-c2nc(C(=O)NCC3CCCO3)cc3c2[nH]c2ccccc23)cc(OC)c1OC` (stereo not drawn)?
HCMV inh: 18.1; FMDV inh: inconclusive; AmpC no deterg: 253.1%; HCV inh: 3.55µM*; AmpC detergent: -7.8%

What do the screens show for `CCC(C)c1ccccc1NC(=O)COC(=O)c1ccc2[nH]c3c(c2c1)CCCC3` (stereo not drawn)?
HCMV inh: -99.8*; FMDV inh: 28.2µM*; AmpC no deterg: -42.7%; HCV inh: inconclusive; AmpC detergent: -8.3%

How did Cc1cc(C(=O)Nc2cccc(-c3nc(CNC(=O)c4ccccc4C(F)(F)F)c(C)o3)c2)c(C)o1 do in these assays?
FMDV inh: 27.8%

How did CCc1nn(-c2ccccc2)c(=S)c2ccccc12 do in these assays?
HCMV inh: -63.1*; FMDV inh: -14.7%; AmpC no deterg: -10.2%; HCV inh: inconclusive; AmpC detergent: -1.0%

What do the screens show for `O=c1cc(-c2ccccc2)[nH]n1-c1nc2ccccc2[nH]1`?
HCMV inh: -83.5*; FMDV inh: -20.0%; AmpC no deterg: inconclusive; HCV inh: inconclusive; AmpC detergent: 3.1%

What do the screens show for `CN1C(=O)C(C)(C)c2cc(S(=O)(=O)N3CCN(c4cccc(Cl)c4)CC3)ccc21`?
HCMV inh: 5.2; FMDV inh: -30.1%; AmpC no deterg: 48.1%; HCV inh: 4.5%; AmpC detergent: -6.9%

What do the screens show for `COc1ccc(NC(=O)NS(=O)(=O)c2ccc(C)cc2)cc1OC`?
HCMV inh: -19.9; FMDV inh: -16.5%; AmpC no deterg: -37.3%; HCV inh: 6.0%

How did Cc1nn(Cc2cccc(C(=O)NC34CC5CC(CC(C5)C3)C4)c2)c(C)c1Br do in these assays?
HCMV inh: -39.3; FMDV inh: inconclusive; AmpC no deterg: -19.4%; HCV inh: 14.1µM*; AmpC detergent: -3.7%

What do the screens show for `CC(C)Cc1ccc(CN2C(C)C(=O)N(Cc3cn(Cc4ccco4)nn3)CCS2(=O)=O)cc1` (stereo not drawn)?
HCMV inh: -10.1; FMDV inh: -20.4%

What do the screens show for `COc1ccc(CC(=O)Nc2nc(-c3ccccc3)c(C(C)=O)s2)cc1OC`?
HCMV inh: inconclusive; FMDV inh: 14.3%; AmpC no deterg: 18.4%; HCV inh: 12.6µM*; AmpC detergent: -10.5%

Results for O=C(CCN1C(=O)c2ccccc2C1=O)C1=NN[C@@H]2C(=O)N(c3ccc4c(c3)OCCO4)C(=O)[C@H]12 ?
HCMV inh: inconclusive; FMDV inh: -8.1%; AmpC no deterg: -5.5%; HCV inh: 7.6%; AmpC detergent: 0.2%

Results for Cc1cc(NC(=O)COC(=O)c2cc([N+](=O)[O-])ccc2N2CCOCC2)ccc1Br ?
HCMV inh: -37.4; FMDV inh: 31.6µM*; AmpC no deterg: 31.6µM*; HCV inh: 7.08µM*; AmpC detergent: inconclusive

Results for Cc1cccc(NC(=O)NCCn2c(=O)oc3ccc(C)cc32)c1 ?
HCMV inh: -18.6; FMDV inh: -1.8%; AmpC detergent: 20.1%
